Tests used:
Assay in all cases: log2 ratio of Biotin-Ahx-Ub-VS probe labelling (fragment/DMSO); higher = less target engagement (more negative = stronger competition), active = hit call of the paper (q ≤ 0.05, log2 ratio ≤ -1)
Details in all cases: compound concentration: 200 uM; treatment time: 3 h
USP42 = molecular target: T1, USP42 (UniProt Q9H9J4)
T1 sequence (whole entry): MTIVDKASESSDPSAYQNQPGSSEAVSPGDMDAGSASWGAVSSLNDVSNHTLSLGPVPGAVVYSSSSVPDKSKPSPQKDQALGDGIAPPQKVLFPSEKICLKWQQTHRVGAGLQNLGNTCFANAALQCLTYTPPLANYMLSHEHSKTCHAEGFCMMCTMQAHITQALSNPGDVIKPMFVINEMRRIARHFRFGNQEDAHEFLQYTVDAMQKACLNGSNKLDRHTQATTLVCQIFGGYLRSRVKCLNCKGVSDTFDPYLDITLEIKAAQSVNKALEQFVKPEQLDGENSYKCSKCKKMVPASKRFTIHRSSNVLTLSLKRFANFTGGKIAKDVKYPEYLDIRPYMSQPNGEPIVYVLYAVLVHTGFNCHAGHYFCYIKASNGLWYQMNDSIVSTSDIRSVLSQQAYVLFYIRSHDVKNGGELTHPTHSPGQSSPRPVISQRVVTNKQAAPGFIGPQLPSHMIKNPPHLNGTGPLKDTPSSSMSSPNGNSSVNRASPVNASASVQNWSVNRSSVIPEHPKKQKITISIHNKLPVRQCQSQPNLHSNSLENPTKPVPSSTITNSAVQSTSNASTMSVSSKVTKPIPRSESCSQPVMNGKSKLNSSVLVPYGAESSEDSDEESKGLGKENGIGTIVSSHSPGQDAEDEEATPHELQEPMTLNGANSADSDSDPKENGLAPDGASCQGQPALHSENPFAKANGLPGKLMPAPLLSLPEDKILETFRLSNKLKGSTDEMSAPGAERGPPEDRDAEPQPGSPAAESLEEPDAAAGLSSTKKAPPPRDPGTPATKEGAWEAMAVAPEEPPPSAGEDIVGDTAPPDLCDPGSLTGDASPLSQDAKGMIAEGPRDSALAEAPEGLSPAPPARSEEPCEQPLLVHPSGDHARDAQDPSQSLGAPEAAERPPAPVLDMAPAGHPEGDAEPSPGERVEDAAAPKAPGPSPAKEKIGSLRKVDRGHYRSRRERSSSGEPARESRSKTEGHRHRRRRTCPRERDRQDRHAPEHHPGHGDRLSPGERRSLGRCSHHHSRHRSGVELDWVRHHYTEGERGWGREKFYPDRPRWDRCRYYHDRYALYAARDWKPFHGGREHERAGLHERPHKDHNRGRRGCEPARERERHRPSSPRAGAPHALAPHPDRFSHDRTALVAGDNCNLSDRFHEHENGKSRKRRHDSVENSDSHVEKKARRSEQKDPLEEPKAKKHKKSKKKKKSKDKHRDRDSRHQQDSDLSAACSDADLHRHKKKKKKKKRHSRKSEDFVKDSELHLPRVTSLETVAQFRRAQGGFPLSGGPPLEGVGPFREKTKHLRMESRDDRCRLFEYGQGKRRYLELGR
Outline: (§1)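 HEK293T lysate (495 µg per sample, in Tris/CHAPS/IGEPAL buffer with protease inhibitors) was treated in triplicate with fragment at 200 µM or with DMSO for 3 h. It was then treated with Biotin-Ahx-Ub-VS (0.5 µM final) for 1 h. Labelled DUBs were NeutrAvidin-enriched, digested with LysC and trypsin, and run by diaPASEF LC-MS/MS. Spectronaut label-free quantities were global-median-normalised. Values are average log2 ratios fragment/DMSO by unpaired t-test, using proteins with ≥2 unique peptides.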

USP46 = USP46 (UniProt P62068)
Outline: as §1

USP47 = molecular target: T2, USP47 (UniProt Q96K76)
T2 sequence (whole entry): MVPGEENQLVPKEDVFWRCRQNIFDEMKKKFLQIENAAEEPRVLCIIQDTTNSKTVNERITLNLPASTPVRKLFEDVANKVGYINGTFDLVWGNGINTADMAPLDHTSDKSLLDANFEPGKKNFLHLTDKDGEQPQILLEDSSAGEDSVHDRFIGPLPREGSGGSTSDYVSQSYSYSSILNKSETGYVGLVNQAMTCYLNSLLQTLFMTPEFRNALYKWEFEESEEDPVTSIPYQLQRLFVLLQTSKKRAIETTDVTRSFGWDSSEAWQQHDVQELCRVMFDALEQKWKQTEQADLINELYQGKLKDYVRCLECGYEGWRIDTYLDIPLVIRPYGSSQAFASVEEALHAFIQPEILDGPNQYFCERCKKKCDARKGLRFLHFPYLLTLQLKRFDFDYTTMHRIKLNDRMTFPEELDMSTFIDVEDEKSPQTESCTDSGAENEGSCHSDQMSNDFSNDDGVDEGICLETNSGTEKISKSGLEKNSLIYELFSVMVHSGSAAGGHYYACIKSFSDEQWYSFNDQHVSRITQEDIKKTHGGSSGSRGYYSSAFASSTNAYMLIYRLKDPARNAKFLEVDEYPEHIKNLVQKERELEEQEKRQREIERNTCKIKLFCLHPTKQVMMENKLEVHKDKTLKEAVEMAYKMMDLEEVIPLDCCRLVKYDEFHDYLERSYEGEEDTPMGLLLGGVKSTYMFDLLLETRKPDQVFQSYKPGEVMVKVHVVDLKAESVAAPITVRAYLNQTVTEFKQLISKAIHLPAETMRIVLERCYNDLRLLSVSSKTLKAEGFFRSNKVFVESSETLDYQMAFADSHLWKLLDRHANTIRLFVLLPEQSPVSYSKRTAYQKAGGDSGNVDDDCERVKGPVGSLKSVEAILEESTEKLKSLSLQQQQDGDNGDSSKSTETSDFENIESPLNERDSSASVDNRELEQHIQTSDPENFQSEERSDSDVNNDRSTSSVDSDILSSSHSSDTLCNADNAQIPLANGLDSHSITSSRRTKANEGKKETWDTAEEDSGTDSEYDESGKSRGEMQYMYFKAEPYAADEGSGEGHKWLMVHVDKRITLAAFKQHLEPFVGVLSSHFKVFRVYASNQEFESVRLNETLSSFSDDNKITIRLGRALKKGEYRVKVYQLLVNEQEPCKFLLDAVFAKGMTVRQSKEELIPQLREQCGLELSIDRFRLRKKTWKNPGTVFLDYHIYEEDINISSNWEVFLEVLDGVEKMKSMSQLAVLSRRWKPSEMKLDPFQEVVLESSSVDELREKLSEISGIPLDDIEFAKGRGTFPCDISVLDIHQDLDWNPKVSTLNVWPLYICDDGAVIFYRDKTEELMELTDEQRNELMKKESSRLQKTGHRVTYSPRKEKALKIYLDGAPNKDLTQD
Outline: as §1

USP48 = molecular target: T3, USP48 (UniProt Q86UV5)
T3 sequence (whole entry): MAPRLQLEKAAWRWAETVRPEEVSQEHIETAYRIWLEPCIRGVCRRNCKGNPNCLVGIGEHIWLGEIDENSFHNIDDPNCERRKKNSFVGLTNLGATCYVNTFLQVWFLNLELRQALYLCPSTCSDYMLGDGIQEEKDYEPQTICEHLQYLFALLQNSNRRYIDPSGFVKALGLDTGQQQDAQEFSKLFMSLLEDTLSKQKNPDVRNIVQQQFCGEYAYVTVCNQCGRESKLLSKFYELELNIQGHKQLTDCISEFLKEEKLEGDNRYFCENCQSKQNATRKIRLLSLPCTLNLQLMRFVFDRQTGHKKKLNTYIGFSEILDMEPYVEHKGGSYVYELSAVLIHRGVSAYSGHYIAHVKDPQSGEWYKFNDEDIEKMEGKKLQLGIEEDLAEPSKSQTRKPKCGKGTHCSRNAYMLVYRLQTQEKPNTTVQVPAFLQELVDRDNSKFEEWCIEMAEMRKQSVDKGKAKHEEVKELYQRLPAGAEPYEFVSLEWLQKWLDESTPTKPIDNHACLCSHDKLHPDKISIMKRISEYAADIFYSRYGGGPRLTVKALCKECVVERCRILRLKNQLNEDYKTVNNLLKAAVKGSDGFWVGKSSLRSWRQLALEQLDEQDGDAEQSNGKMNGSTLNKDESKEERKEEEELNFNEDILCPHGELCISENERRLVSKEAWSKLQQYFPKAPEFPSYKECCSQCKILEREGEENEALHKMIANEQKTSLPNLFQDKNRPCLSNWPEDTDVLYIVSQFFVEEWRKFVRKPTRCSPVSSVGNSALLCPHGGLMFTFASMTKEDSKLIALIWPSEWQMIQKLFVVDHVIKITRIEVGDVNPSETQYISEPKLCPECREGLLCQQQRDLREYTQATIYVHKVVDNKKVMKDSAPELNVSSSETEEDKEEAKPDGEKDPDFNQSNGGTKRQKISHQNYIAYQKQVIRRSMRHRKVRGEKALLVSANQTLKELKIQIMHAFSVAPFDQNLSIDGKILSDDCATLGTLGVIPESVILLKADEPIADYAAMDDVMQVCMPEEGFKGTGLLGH
Outline: as §1

USP5 = molecular target: T4, USP5 (UniProt P45974)
T4 sequence (whole entry): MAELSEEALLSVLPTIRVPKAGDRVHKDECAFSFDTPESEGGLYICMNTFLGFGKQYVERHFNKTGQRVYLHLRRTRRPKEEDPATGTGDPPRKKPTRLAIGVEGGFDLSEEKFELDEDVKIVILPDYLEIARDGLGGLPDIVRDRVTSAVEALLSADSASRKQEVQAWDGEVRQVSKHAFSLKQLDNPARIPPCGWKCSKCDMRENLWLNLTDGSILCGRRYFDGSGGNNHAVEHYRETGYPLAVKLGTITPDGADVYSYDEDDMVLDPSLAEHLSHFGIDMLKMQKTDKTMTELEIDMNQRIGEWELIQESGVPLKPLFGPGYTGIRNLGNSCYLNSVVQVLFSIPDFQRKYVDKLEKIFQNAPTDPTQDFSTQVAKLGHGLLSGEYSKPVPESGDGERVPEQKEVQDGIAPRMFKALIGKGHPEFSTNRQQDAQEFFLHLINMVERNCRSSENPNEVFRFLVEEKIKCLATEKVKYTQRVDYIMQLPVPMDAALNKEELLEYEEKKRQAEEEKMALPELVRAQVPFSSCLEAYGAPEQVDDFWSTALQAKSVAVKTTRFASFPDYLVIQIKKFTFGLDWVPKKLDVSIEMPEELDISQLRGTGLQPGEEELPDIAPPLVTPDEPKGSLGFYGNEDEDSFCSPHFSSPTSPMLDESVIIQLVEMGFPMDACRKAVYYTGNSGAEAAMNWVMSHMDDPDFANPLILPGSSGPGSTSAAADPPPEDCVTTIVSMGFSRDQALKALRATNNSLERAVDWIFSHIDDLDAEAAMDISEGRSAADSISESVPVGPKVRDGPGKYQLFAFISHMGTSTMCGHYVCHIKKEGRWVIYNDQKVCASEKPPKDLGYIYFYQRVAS
Outline: as §1

USP54 = USP54 (UniProt Q70EL1)
Outline: as §1

USP7 = USP7 (UniProt Q93009)
Outline: as §1

USP8 = molecular target: T5, USP8 (UniProt P40818)
T5 sequence (whole entry): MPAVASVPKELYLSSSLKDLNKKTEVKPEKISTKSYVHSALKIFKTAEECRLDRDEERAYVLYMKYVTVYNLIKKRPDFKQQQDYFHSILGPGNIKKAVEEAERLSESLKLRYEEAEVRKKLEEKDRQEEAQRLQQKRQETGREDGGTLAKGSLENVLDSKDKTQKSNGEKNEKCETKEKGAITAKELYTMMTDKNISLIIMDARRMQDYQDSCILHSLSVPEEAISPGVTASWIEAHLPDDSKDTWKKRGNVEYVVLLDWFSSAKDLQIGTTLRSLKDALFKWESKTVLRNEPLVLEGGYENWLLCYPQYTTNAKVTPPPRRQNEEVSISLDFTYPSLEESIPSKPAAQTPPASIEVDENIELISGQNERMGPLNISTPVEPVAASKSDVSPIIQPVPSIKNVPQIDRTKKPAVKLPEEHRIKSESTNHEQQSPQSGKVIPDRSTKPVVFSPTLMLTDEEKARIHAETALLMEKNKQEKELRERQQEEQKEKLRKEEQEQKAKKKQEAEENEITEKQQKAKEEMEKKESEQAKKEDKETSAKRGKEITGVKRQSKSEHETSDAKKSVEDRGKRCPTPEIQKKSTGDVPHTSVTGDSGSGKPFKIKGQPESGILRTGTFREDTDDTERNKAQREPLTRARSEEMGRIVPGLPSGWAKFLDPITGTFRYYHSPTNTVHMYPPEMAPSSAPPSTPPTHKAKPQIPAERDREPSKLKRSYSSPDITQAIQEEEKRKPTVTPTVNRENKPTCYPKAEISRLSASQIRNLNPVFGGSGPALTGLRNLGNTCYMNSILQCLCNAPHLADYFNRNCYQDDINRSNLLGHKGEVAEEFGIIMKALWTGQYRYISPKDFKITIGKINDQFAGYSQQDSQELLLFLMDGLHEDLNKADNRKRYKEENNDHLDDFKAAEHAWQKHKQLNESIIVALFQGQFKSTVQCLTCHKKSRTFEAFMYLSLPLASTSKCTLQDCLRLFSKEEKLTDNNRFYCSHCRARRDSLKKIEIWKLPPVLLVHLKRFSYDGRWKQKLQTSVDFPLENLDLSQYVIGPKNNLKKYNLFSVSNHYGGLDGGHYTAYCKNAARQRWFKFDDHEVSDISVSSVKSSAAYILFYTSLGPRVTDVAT
Outline: as §1

Measured: log2 ratio of Biotin-Ahx-Ub-VS probe labelling

Sequence of USP7 (Q93009 whole entry, looked up): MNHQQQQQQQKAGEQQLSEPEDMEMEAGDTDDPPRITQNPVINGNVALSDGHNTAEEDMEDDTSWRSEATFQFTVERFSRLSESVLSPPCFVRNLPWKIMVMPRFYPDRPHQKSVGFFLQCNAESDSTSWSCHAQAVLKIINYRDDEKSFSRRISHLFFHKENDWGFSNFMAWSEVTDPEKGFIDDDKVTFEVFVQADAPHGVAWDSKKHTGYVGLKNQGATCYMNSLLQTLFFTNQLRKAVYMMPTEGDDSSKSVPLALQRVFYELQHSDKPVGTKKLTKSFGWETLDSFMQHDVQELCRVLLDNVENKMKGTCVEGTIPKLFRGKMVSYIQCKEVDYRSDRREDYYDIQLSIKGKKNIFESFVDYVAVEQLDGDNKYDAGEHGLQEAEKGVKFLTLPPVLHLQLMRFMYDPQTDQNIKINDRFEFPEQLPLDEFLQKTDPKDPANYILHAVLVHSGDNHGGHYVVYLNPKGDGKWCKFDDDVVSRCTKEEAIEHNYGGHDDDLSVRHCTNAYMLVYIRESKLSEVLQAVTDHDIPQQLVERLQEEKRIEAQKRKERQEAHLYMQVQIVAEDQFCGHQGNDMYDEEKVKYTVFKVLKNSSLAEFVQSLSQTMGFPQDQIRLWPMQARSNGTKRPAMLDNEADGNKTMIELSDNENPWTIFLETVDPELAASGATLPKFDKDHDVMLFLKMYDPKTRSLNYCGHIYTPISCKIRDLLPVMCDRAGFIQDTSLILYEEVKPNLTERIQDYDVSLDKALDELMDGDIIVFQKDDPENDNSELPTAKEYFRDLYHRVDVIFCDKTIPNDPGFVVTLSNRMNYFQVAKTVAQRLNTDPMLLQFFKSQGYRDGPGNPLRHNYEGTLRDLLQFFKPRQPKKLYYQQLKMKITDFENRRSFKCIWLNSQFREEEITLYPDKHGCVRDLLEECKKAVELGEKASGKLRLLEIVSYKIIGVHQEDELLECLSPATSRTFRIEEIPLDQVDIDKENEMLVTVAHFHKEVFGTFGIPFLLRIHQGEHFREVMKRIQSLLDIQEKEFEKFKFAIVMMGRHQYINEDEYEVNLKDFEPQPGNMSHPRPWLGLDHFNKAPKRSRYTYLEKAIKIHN
Sequence of USP54 (Q70EL1 whole entry): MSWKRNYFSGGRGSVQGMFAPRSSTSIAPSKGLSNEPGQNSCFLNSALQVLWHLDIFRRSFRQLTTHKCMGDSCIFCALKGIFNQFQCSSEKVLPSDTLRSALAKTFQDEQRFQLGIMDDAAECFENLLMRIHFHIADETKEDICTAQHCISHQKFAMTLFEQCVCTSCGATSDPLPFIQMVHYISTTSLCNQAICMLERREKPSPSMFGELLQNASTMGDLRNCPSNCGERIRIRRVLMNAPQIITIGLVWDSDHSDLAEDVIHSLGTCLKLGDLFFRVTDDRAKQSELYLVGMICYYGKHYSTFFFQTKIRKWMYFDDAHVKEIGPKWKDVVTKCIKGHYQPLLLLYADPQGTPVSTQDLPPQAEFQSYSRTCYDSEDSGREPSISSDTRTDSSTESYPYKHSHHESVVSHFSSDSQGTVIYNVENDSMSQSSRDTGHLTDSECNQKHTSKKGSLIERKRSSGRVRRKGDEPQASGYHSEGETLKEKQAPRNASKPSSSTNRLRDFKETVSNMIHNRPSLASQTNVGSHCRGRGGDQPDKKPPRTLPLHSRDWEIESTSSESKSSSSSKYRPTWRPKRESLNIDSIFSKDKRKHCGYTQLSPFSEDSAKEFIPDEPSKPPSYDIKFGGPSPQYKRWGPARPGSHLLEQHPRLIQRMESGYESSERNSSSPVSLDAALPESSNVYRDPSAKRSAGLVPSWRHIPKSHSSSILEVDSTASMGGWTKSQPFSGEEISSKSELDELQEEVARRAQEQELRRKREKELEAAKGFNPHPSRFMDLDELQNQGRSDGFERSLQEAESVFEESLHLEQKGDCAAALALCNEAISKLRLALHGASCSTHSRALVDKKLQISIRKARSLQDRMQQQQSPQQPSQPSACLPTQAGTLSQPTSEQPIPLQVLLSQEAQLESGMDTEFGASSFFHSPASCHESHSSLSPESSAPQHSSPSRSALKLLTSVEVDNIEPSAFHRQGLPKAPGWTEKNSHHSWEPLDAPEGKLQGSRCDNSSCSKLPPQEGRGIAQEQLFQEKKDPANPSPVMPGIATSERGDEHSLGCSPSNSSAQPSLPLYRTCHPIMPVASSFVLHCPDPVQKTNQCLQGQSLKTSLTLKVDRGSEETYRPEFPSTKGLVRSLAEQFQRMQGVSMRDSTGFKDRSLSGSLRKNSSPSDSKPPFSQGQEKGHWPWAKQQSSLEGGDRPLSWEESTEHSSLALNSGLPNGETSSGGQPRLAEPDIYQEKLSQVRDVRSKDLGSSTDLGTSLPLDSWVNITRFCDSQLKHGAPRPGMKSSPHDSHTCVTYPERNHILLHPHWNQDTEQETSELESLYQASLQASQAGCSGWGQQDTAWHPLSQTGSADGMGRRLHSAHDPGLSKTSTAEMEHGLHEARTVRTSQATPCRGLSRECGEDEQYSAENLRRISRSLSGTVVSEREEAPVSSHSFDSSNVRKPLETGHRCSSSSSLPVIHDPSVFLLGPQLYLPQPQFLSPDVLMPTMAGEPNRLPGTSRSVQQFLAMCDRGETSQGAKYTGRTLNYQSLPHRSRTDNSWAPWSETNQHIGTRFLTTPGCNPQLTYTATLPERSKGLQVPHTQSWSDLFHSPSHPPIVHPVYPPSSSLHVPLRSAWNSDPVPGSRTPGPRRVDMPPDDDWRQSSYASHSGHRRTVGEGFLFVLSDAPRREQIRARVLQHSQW
Sequence of USP46 (P62068 whole entry): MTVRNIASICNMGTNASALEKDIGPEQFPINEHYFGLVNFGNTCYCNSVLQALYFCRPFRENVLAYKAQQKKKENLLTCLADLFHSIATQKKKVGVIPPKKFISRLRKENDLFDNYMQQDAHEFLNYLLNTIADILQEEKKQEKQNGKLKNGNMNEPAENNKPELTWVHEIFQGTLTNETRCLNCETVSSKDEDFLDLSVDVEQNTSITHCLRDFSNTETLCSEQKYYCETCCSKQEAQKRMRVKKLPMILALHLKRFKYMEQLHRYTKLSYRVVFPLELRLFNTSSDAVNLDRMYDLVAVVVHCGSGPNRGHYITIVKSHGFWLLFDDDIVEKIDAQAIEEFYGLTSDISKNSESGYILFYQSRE

Cc1cccc2nc(CCNC(=O)CCl)cn12.Cl
inactive: USP42 -0.108 | USP46 -0.0973 | USP47 0.216 | USP48 -0.0534 | USP5 -0.101 | USP54 0.94 | USP7 -0.308 | USP8 -0.222

Source: the supplement of paper PMC11732987, “Enantioselective OTUD7B fragment discovery through chemoproteomics screening and high-throughput optimisation” (Communications Chemistry, 2025)
